PubChem BioAssay (NCATS)
Inconclusive results are not listed. A call without a number means that no potency is given here. A number with no mark means an inactive call. The source made the active and inactive calls. The call rests on the fitted dose curve; in most records, active means well fitted inhibition curve with a large enough effect; inconclusive means small, poorly fitted or top-dose-only effect; inactive means no such curve, though single readings can be large or run the other way.

Each molecule was assayed against Rap guanine nucleotide exchange factor 4 (Homo sapiens) (UniProt Q8WZA2) (assay: Confirmatory qHTS for antagonist of cAMP-regulated guanine nucleotide exchange factor 4 (EPAC2) (AID 1645885; further: nearly all actives have a fitted effect of over 25% in size)). Conditions: EPAC2 Rap1B-BODIPY-GDP exchange fluorescence, biochemical; series mostly up to 12.7 µM.
Chain of Rap guanine nucleotide exchange factor 4 (Homo sapiens) (Q8WZA2 whole entry, looked up): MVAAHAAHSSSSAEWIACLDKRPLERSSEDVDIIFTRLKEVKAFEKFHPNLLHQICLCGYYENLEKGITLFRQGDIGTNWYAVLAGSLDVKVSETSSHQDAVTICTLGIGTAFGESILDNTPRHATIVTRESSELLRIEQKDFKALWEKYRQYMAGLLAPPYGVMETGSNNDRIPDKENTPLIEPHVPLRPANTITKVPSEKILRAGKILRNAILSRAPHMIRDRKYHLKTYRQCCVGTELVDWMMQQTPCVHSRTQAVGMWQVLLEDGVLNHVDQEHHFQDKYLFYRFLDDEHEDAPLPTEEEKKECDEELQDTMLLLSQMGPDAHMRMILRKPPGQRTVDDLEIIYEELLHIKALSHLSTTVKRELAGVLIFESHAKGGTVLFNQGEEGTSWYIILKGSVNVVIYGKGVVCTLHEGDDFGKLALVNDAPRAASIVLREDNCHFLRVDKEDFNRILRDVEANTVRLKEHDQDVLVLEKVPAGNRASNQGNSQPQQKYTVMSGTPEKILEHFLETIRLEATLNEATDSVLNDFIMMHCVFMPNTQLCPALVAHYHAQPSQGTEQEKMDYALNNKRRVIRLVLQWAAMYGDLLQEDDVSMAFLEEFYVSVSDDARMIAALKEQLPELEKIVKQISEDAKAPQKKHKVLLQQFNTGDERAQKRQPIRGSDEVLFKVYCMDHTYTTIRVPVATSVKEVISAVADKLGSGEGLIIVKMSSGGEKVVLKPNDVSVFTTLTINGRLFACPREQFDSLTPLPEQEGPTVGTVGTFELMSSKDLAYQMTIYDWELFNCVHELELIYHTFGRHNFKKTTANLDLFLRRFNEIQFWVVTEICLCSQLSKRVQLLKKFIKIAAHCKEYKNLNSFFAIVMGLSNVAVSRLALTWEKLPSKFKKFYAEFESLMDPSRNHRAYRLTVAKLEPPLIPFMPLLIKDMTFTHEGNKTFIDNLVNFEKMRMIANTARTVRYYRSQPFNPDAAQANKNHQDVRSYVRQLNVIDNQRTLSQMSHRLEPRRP
Potency means the concentration at half of the fitted maximal effect.

Row | Compound | Potency | outcome
1 | CC(=O)N1N=C(c2ccc(Cl)cc2)CC1c1ccc([N+](=O)[O-])cc1 (stereo not drawn) | inactive | 
2 | CCOc1cc(-c2ccc(OC(=O)c3ccccc3)c(OC)c2)cc(=O)c2c(C)oc(C)c12 |  | inactive [at 12.7 µM]
3 | CCCOc1ccc(/C=C2/C(=O)ON=C2C)cc1Cl | inactive | 
4 | C#CCN(Cc1nc(N2CCOCC2)c2ccc(Cl)cc2n1)Cc1ccco1 | 17.5 µM (active) | 
5 | CCOc1cc(CNCCSc2nnnn2C)ccc1OCc1ccc(Cl)cc1Cl | 4.26 µM (active) | 
6 | Cc1noc(C)c1COc1ccccc1C(=O)NC(C)c1ccc(Cl)cc1 (stereo not drawn) | 33.8 µM (active) | 
7 | CCOC(=O)c1ccc(NC(=O)c2c(NCc3cccs3)sc3c2CCCCC3)cc1 |  | inactive [at 12.7 µM]
8 | O=C(NNC(=O)c1ccccc1F)c1cccc(-n2cccc2)c1 | inactive | 
9 | CC1=NN(c2ccccc2)C(=O)C1=Cc1ccccc1 | inactive | 
10 | CSc1cccc(N2CC(C(=O)Nc3cccc(S(=O)(=O)N4CCCC4)c3)CC2=O)c1 (stereo not drawn) | inactive | 
11 | COC(=O)Cn1c(CN2CCc3ccccc3C2)nc2c1c(=O)n(C)c(=O)n2C | inactive | 
12 | CC(C)Cc1ccc(CN2CCCC(NC(=O)c3cnc4ccccn4c3=O)C2)cc1 (stereo not drawn) | inactive | 
13 | CN(C)c1ccc(C(=O)Nc2sc(Nc3ccccc3)nc2C(N)=O)cc1 | inactive | 
14 | O=C(Nc1c(-c2ccc3c(c2)OCO3)[nH][nH]c1=O)c1ccccc1 | inactive | 
15 | Cc1ccccc1NC(=O)c1sc2nc(-c3cc4ccccc4oc3=O)[nH]c(=O)c2c1C |  | inactive; activator; fitted 0.8492 uM [at 12.7 µM]
16 | Cc1cccc(CN2Cc3cccc4c3[C@H](C=CC4)CC2=O)c1 | 44.1 µM (active) | 
17 | O=C(c1ccc(Br)cc1)C(CN1CCOCC1)c1ccccc1 (stereo not drawn) | inactive | 
18 | COc1ccc(C(=O)CSc2nnc(-c3ccco3)c(-c3ccco3)n2)cc1 | inactive | 
19 | CN(c1ccccc1)c1ccc(/C=C(/CCC(=O)O)c2nc3ccccc3s2)cc1[N+](=O)[O-] | inactive | 
20 | NS(=O)(=O)c1ccc2c(c1)C1C=CCC1C(C1CC=CCC1)N2 (stereo not drawn) | inactive | 
21 | CC(CNC(=O)c1sc2ncccc2c1-n1cccc1)c1ccccc1 (stereo not drawn) | inactive | 
22 | Cc1ccc(NC(=O)c2sc3nc(-c4ccncc4)ccc3c2N)cc1 | inactive | 
23 | O=C(NC1(O)C(=O)c2ccccc2C1=O)c1ccc(C(F)(F)F)cc1 | inactive | 
24 | Cc1ccc(N=C2NC(=O)/C(=C/C=C/c3ccco3)S2)cc1 | inactive | 
25 | CCOC(=O)C1CCc2c(ccc3ccccc23)N1CCC#N (stereo not drawn) | inactive | 
26 | CCc1nc2c(OCc3ccc(C(F)(F)F)cc3)cccn2c1N(C)C(=O)C(C)C | inactive | 
27 | O=C(NCc1ccc2c(c1)CCN2C(=O)c1ccccc1)Nc1cccc(C(F)(F)F)c1 | inactive | 
28 | Cc1cccc(NC(=O)CSCC(=O)Nc2cccc(S(=O)(=O)N3CCCCCC3)c2)c1 | inactive | 
29 | CCOc1cccc(CNc2ccc(O)cc2)c1OCc1ccc(Cl)cc1Cl | inactive | 
30 | COc1ccc(C(=O)CC2(O)C(=O)N(Cc3cccc(C(F)(F)F)c3)c3ccccc32)cc1 (stereo not drawn) | inactive | 

These molecules were tested against Rap guanine nucleotide exchange factor 3 (Homo sapiens) (UniProt O95398) (assay: Counterscreen qHTS for antagonist of cAMP-regulated guanine nucleotide exchange factor 3 (EPAC1) (AID 1645888;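 on activity change, negative = inhibition: fluorescence loss as bound BODIPY-GDP is released from Rap1B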)). Conditions: Rap1B-BODIPY-GDP nucleotide exchange, fluorescence; series mostly up to 154 µM.
Chain of Rap guanine nucleotide exchange factor 3 (Homo sapiens) (O95398 whole entry, looked up): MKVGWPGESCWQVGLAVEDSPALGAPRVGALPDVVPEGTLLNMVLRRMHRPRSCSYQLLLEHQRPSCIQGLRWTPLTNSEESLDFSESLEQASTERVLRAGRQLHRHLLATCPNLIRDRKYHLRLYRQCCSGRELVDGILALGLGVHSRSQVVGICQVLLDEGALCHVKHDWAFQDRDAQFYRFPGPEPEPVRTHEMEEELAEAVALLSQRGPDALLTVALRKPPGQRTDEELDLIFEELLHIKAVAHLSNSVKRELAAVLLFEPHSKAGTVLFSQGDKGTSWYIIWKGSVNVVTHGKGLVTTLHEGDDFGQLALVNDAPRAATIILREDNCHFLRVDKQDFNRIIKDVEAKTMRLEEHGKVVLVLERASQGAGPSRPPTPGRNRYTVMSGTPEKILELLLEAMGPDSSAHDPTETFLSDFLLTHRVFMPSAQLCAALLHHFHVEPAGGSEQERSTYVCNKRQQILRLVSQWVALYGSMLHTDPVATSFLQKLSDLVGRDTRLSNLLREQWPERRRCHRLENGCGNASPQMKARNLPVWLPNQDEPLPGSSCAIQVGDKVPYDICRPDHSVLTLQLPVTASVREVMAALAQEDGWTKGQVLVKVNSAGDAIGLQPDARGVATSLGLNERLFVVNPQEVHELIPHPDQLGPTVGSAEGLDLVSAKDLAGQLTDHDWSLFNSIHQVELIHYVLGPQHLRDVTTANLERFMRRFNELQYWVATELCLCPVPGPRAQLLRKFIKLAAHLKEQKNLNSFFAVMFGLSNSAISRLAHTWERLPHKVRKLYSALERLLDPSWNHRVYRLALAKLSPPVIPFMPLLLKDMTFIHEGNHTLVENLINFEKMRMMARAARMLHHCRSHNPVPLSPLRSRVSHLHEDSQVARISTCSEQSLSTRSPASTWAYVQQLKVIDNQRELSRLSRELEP
Summary of the method: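 Rap1B–BODIPY-GDP (250 nM) with 50 uM GDP; compounds pin-transferred to 9.74 nM–152 uM final (activator) or from 7.32 nM upwards (inhibitor). Fluorescence Ex/Em 480/540 nm read at 5 and 30 min, then after adding cAMP or buffer, at room temperature.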

Row | Compound | Potency | activity change, negative = inhibition
31 | Cc1cccc(S(=O)(=O)Nc2ccc(S(=O)(=O)Nc3nccs3)cc2)c1 | inactive | 
32 | CCc1nc(Oc2cccc(F)c2)c2oc3ccccc3c2n1 | inactive | 
33 | CCOC(=O)c1cc2c(=O)n3ccccc3nc2n(Cc2ccco2)c1=NC(=O)c1c(F)cccc1Cl | inactive | 
34 | CCCC(=O)OC1CC(C)N(C(=O)c2ccccc2)c2ccc(C)cc21 (stereo not drawn) |  | -2.85% [at 30.8 µM]
35 | COc1ccc(OC)c(NC(=O)CSc2nc(O)cc(=O)n2CC(C)C)c1 | inactive | 
36 | COc1cc(NC(=O)c2cccc([N+](=O)[O-])c2)ccc1NC(=O)c1ccco1 | inactive | 
37 | CCCC1=C(C(=O)OCC)C(c2ccco2)C(C#N)=C(N)O1 (stereo not drawn) |  | -11% [at 30.8 µM]
38 | COc1ccc(C2C=C(c3ccc(Br)cc3)Nc3nnnn32)c(OC)c1 (stereo not drawn) | inactive | 
39 | CC(=O)N1N=C(c2ccc(Cl)cc2)CC1c1ccc([N+](=O)[O-])cc1 (stereo not drawn) |  | 2.9% [at 30.8 µM]
40 | CCOc1cc(-c2ccc(OC(=O)c3ccccc3)c(OC)c2)cc(=O)c2c(C)oc(C)c12 | inactive | 
41 | CCCOc1ccc(/C=C2/C(=O)ON=C2C)cc1Cl | inactive | 
42 | CCOc1cc(CNCCSc2nnnn2C)ccc1OCc1ccc(Cl)cc1Cl | 63.1 µM (active) | 
43 | Cc1noc(C)c1COc1ccccc1C(=O)NC(C)c1ccc(Cl)cc1 (stereo not drawn) | inactive | 
44 | CCOC(=O)c1ccc(NC(=O)c2c(NCc3cccs3)sc3c2CCCCC3)cc1 | inactive | 
45 | O=C(NNC(=O)c1ccccc1F)c1cccc(-n2cccc2)c1 | inactive | 
46 | CC1=NN(c2ccccc2)C(=O)C1=Cc1ccccc1 |  | 42% [at 30.8 µM]
47 | COC(=O)Cn1c(CN2CCc3ccccc3C2)nc2c1c(=O)n(C)c(=O)n2C | inactive | 
48 | CC(C)Cc1ccc(CN2CCCC(NC(=O)c3cnc4ccccn4c3=O)C2)cc1 (stereo not drawn) |  | 5.64% [at 30.8 µM]
49 | Cc1ccccc1NC(=O)c1sc2nc(-c3cc4ccccc4oc3=O)[nH]c(=O)c2c1C | inactive | 
50 | O=C(c1ccc(Br)cc1)C(CN1CCOCC1)c1ccccc1 (stereo not drawn) |  | 16% [at 30.8 µM]
51 | COc1ccc(C(=O)CSc2nnc(-c3ccco3)c(-c3ccco3)n2)cc1 | inactive | 
52 | CC(CNC(=O)c1sc2ncccc2c1-n1cccc1)c1ccccc1 (stereo not drawn) | inactive | 
53 | Cc1ccc(NC(=O)c2sc3nc(-c4ccncc4)ccc3c2N)cc1 | inactive | 
54 | O=C(NC1(O)C(=O)c2ccccc2C1=O)c1ccc(C(F)(F)F)cc1 | inactive | 
55 | CCOC(=O)C1CCc2c(ccc3ccccc23)N1CCC#N (stereo not drawn) |  | -15.2% [at 30.8 µM]
56 | CCc1nc2c(OCc3ccc(C(F)(F)F)cc3)cccn2c1N(C)C(=O)C(C)C |  | -5.96% [at 30.8 µM]
57 | O=C(NCc1ccc2c(c1)CCN2C(=O)c1ccccc1)Nc1cccc(C(F)(F)F)c1 | inactive | 
58 | CCOc1cccc(CNc2ccc(O)cc2)c1OCc1ccc(Cl)cc1Cl | inactive | 
